From the supplement of paper PMC9262897, “Low-cost anti-mycobacterial drug discovery using engineered E. coli” (Nature Communications, 2022)
Structures can show the parent of a compound that is named as a salt. ± gives the standard deviation of the averaged measurements.

Columns and labels:
Test in all cases: growth (OD600 after 10 h); higher = more growth (less inhibition)
[1] = test system: E. coli TESEC Alr+ wild-type control; conditions: compound 0.1 mM; raw OD600 reference: median of DMSO wells 0.241, cell-free background 0.041
Method: (§1)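 TESEC Mtb Alr E. coli, or the Alr+ wild-type control, in 384-well plates with Prestwick library compounds at 0.1 mM and 1% DMSO, across arabinose induction levels of 1E3 to 1E7 nM. Growth is read as OD600 after 10 h at 37 °C in triplicate biological replicates.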

E. coli TESEC Mtb Alr [2] = conditions: compound 0.1 mM
Method: as §1

E. coli TESEC Mtb Asd = conditions: compound 0.1 mM
Method: (§2)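 TESEC E. coli strains in which the native enzyme is deleted and replaced by arabinose-inducible Mtb Asd, DapB, CysH or TrpD, each grown in its selective medium. Strains were screened against the Prestwick library at 0.1 mM and 1% DMSO in 384-well format at low and high arabinose induction. Growth is read as OD600 after 10 h in triplicate.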

E. coli TESEC Mtb DapB = conditions: compound 0.1 mM
Method: as §2

[3] = test system: E. coli TESEC Alr+ wild-type control; conditions: compound 0.1 mM; raw OD600 reference: median of DMSO wells 0.49, cell-free background 0.052
Method: (§3)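 TESEC Mtb Alr E. coli (ΔaraC ΔtolC ΔentC Δalr ΔdadX, arabinose-inducible Mtb Alr) or the Alr+ wild-type control strain, grown in defined M9-fructose medium without D-alanine in 96-well plates with Prestwick library compounds at 0.1 mM and 1% DMSO. Low Alr induction is 0.1 µM arabinose and high induction is 10 mM arabinose.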

E. coli TESEC Mtb Alr [4] = conditions: compound 0.1 mM; remark: listed apart in the source
Method: as §3

[5] = arabinose 1000 nM, raw OD600 reference: median of DMSO wells 0.294, cell-free background 0.041
[6] = arabinose 10000 nM, raw OD600 reference: median of DMSO wells 0.264, cell-free background 0.041
[7] = arabinose 100000 nM, raw OD600 reference: median of DMSO wells 0.201, cell-free background 0.041
[8] = arabinose 1000000 nM, raw OD600 reference: median of DMSO wells 0.193, cell-free background 0.041
[9] = arabinose 10000000 nM, raw OD600 reference: median of DMSO wells 0.146, cell-free background 0.041
[10] = arabinose induction (level): High, raw OD600 reference: median of DMSO wells 0.331, cell-free background 0.041
[11] = arabinose induction (level): Low, raw OD600 reference: median of DMSO wells 0.417, cell-free background 0.041
[12] = arabinose induction (level): High, raw OD600 reference: median of DMSO wells […], cell-free background 0.041
[13] = arabinose induction (level): Low, raw OD600 reference: median of DMSO wells 0.227, cell-free background 0.041
[14] = arabinose 100 nM, raw OD600 reference: median of DMSO wells 0.413, cell-free background 0.052
[15] = arabinose 10000000 nM, raw OD600 reference: median of DMSO wells […], cell-free background 0.052

Compound	growth [1]	growth (E. coli TESEC Mtb Alr [2]; [5])	growth (E. coli TESEC Mtb Alr [2]; [6])	growth (E. coli TESEC Mtb Alr [2]; [7])	growth (E. coli TESEC Mtb Alr [2]; [8])	growth (E. coli TESEC Mtb Alr [2]; [9])	growth (E. coli TESEC Mtb Asd; [10])	growth (E. coli TESEC Mtb Asd; [11])	growth (E. coli TESEC Mtb DapB; [12])	growth (E. coli TESEC Mtb DapB; [13])	growth [3]	growth (E. coli TESEC Mtb Alr [4]; [14])	growth (E. coli TESEC Mtb Alr [4]; [15])
CC(=O)O[C@@]12CO[C@@H]1C[C@H](O)[C@@]1(C)C(=O)[C@H](O)C3=C(C)[C@@H](OC(=O)[C@H](O)[C@@H](NC(=O)OC(C)(C)C)c4ccccc4)C[C@@](O)([C@@H](OC(=O)c4ccccc4)[C@H]21)C3(C)C [Docetaxel]	0.266 ± 0.005	0.34 ± 0.0038	0.299 ± 0.014	0.311 ± 0.094	0.134 ± 0.011	0.206 ± 0.02	0.248 ± 0.011	0.373 ± 0.071	0.204 ± 0.016	0.229 ± 0.047	0.614 ± 0.12	0.4282 ± 0.0041	0.297 ± 0.0093
COc1cc2nc(N3CCN(C(=O)C4CCCO4)CC3)nc(N)c2cc1OC (stereo not drawn) [Terazosin hydrochloride]	0.208 ± 0.008	0.292 ± 0.0061	0.2762 ± 0.00084	0.139 ± 0.0052	0.138 ± 0.0066	0.144 ± 0.0038	0.215 ± 0.012	0.431 ± 0.0086	0.222 ± 0.02	0.219 ± 0.012	0.443 ± 0.035	0.407 ± 0.01	0.259 ± 0.019
CN[C@@H]1[C@H](O[C@H]2[C@H](O[C@H]3[C@H](O)[C@@H](O)[C@H](NC(=N)N)[C@@H](O)[C@@H]3NC(=N)N)O[C@@H](C)[C@]2(O)CO)O[C@@H](CO)[C@H](O)[C@H]1O [Dihydrostreptomycin sulfate]	0.041 ± 0.0011	0.0419 ± 0.0011	0.03877 ± 0.00012	0.0454 ± 0.0053	0.0395 ± 0.0004	0.0485 ± 0.0005	0.0488 ± 0.00072	0.0499 ± 0.0017	0.0489 ± 0.00049	0.0483 ± 0.00061	0.0605 ± 0.0073	0.0553 ± 0.0036	0.0534 ± 0.00091
CCCCc1nc(Cl)c(CO)n1Cc1ccc(-c2ccccc2-c2nnn[nH]2)cc1 [Losartan]	0.204 ± 0.0085	0.281 ± 0.015	0.258 ± 0.0039	0.209 ± 0.026	0.161 ± 0.0058	0.1297 ± 0.0011	0.23 ± 0.017	0.409 ± 0.0075	0.195 ± 0.015	0.228 ± 0.018	0.495 ± 0.071	0.4187 ± 0.0032	0.279 ± 0.0092
CCCCNc1ccc(C(=O)OCCOCCOCCOCCOCCOCCOCCOCCOCCOC)cc1 [Benzonatate]	0.241 ± 0.0078	0.279 ± 0.0063	0.252 ± 0.011	0.217 ± 0.0091	0.148 ± 0.006	0.157 ± 0.0052	0.245 ± 0.012	0.405 ± 0.0093	0.17 ± 0.017	0.206 ± 0.036	0.444 ± 0.033	0.407 ± 0.012	0.264 ± 0.12
COc1cc(OC)c(C(=O)CCCN2CCCC2)c(OC)c1 [Buflomedil hydrochloride]	0.238 ± 0.0082	0.296 ± 0.0094	0.269 ± 0.0091	0.201 ± 0.04	0.189 ± 0.0075	0.146 ± 0.0076	0.274 ± 0.033	0.335 ± 0.064	0.166 ± 0.041	0.188 ± 0.01	0.642 ± 0.053	0.407 ± 0.0067	0.345 ± 0.0037
c1ccc([C@H]2CN3CCSC3=N2)cc1 [Levamisole hydrochloride]	0.253 ± 0.0028	0.286 ± 0.0062	0.279 ± 0.005	0.209 ± 0.017	0.186 ± 0.0053	0.142 ± 0.0042	0.364 ± 0.033	0.428 ± 0.026	0.182 ± 0.0088	0.214 ± 0.023	0.511 ± 0.054	0.413 ± 0.0046	0.353 ± 0.019
CNc1ncnc2c1ncn2[C@@H]1O[C@H](CO)[C@@H](O)[C@H]1O [N6-methyladenosine]	0.283 ± 0.008	0.334 ± 0.023	0.263 ± 0.0068	0.261 ± 0.012	0.189 ± 0.003	0.15 ± 0.0032	0.343 ± 0.044	0.416 ± 0.023	0.21 ± 0.0029	0.209 ± 0.0066	0.539 ± 0.094	0.28 ± 0.065	0.364 ± 0.0048
C[C@]12C=CC(=O)C=C1CC[C@H]1[C@@H]3C[C@@H](O)[C@](O)(C(=O)CO)[C@@]3(C)C[C@H](O)[C@@]12F [Triamcinolone]	0.222 ± 0.0077	0.256 ± 0.033	0.266 ± 0.0064	0.157 ± 0.014	0.142 ± 0.0088	0.127 ± 0.0023	0.222 ± 0.011	0.452 ± 0.014	0.191 ± 0.014	0.229 ± 0.022	0.451 ± 0.037	0.4315 ± 0.0037	0.306 ± 0.03
CNCCC(Oc1ccc(C(F)(F)F)cc1)c1ccccc1 (stereo not drawn) [Fluoxetine hydrochloride]	0.129 ± 0.0027	0.0669 ± 0.0012	0.133 ± 0.0068	0.0693 ± 0.0015	0.0486 ± 0.00026	0.05543 ± 0.00047	0.0984 ± 0.0045	0.086 ± 0.016	0.142 ± 0.036	0.132 ± 0.0058	0.118 ± 0.11	0.411 ± 0.011	0.0614 ± 0.0047
CCCCNC(=O)NS(=O)(=O)c1ccc(C)cc1 [Tolbutamide]	0.253 ± 0.0049	0.295 ± 0.005	0.243 ± 0.0065	0.191 ± 0.018	0.16 ± 0.006	0.136 ± 0.0022	0.222 ± 0.016	0.405 ± 0.074	0.187 ± 0.021	0.186 ± 0.012	0.521 ± 0.12	0.409 ± 0.006	0.352 ± 0.021
COc1ccc(NS(=O)(=O)c2ccc(N)cc2)nn1 [Sulfamethoxypyridazine]	0.2402 ± 0.0024	0.296 ± 0.011	0.236 ± 0.0055	0.226 ± 0.024	0.181 ± 0.0072	0.141 ± 0.0061	0.355 ± 0.042	0.393 ± 0.016	0.203 ± 0.012	0.22 ± 0.01	0.459 ± 0.011	0.408 ± 0.0075	0.367 ± 0.018
CC(C)(O)c1ccccc1CC[C@@H](SCC1(CC(=O)O)CC1)c1cccc(/C=C/c2ccc3ccc(Cl)cc3n2)c1 [Montelukast]	0.24 ± 0.013	0.281 ± 0.0035	0.317 ± 0.012	0.31 ± 0.019	0.206 ± 0.0075	0.261 ± 0.012	0.219 ± 0.028	0.347 ± 0.065	0.183 ± 0.025	0.253 ± 0.023	0.566 ± 0.061	0.479 ± 0.027	0.376 ± 0.026
CC(C)[C@H]1CC[C@H](C(=O)N[C@H](Cc2ccccc2)C(=O)O)CC1 [Nateglinide]	0.181 ± 0.0028	0.277 ± 0.0054	0.246 ± 0.019	0.169 ± 0.0079	0.114 ± 0.0027	0.147 ± 0.0056	0.229 ± 0.039	0.23 ± 0.021	0.1583 ± 0.001	0.217 ± 0.06	0.6242 ± 0.0051	0.22 ± 0.16	0.284 ± 0.009
CC[C@@H](CO)NCCN[C@@H](CC)CO [Ethambutol dihydrochloride]	0.25 ± 0.0032	0.291 ± 0.023	0.255 ± 0.0099	0.216 ± 0.021	0.18 ± 0.0035	0.147 ± 0.0024	0.353 ± 0.067	0.39 ± 0.091	0.19 ± 0.0055	0.2 ± 0.022	0.476 ± 0.06	0.411 ± 0.0072	0.366 ± 0.015
COCCOC(=O)C1=C(C)NC(C)=C(C(=O)OC(C)C)C1c1cccc([N+](=O)[O-])c1 (stereo not drawn) [Nimodipine]	0.18 ± 0.017	0.176 ± 0.062	0.0601 ± 0.0043	0.154 ± 0.0027	0.0632 ± 0.0037	0.08053 ± 0.00035	0.274 ± 0.024	0.487 ± 0.0068	0.169 ± 0.016	0.197 ± 0.037	0.325 ± 0.004	0.404 ± 0.025	0.0716 ± 0.011
